In the supplement of paper PMC10849652:
Targets with a hit are over-represented here; the source holds about 7,900 in all. About 0.6% of all pairs of compound and target were hits.

Columns and labels:
Experiment in all cases: log2 fold change, soluble protein after heating vs DMSO (PISA); higher = thermal stabilisation; K562 cells, 10 uM, 30 min; active = over 0.2 and 3.5 SD of the protein, either way, in both replicates (recomputed)
[1] = compound: CC1=C(C=C(C=C1)NC(=O)C2=CC(=CC=C2)C(C)(C)C#N)NC3=CC4=C(C=C3)N=CN(C4=O)C
In short: (§1)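 Values are thermal stability changes relative to control samples and are taken from duplicates. They are stated as log2 fold changes. Before quantification by TMTpro 16plex LC-MS/MS with equalised channel sums, K562 cells at 2×10^6 cells/mL were treated with 10 μM compound for 30 min, heated in aliquots for 3 min across 48°C-58°C, pooled, extracted in PBS with 0.5% NP-40 at 4°C, and centrifuged at 21,000xg for 90 min to give the soluble supernatant.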

[2] = compound: CC1=C(C=C(C=C1)NC(=O)C2=CC(=CC=C2)N(C)C)NC(=O)C3=CC=C(C=C3)O
In short: as §1

[3] = compound: CC1=CC=C(C=C1)SC2=C3C=C(SC3=CN=C2)C(=O)N
In short: as §1

[4] = compound: CC1=NC(=CC=C1)C2=C(N=C(N2)C(C)(C)C)C3=CC4=NC=CN=C4C=C3
In short: as §1

Nexturastat A = compound: CCCCN(Cc1ccc(C(=O)NO)cc1)C(=O)Nc1ccccc1 [Nexturastat A]
In short: as §1

vemurafenib = compound: CCCS(=O)(=O)Nc1ccc(F)c(C(=O)c2c[nH]c3ncc(-c4ccc(Cl)cc4)cc23)c1F [vemurafenib]
In short: as §1

[5] = compound: CCCS(=O)(=O)Nc1ccc(F)c(C(=O)c2c[nH]c3ncc(Cl)cc23)c1F
In short: as §1

[6] = compound: CCCc1cc(C)[nH]c(=O)c1CNC(=O)c1cc(-c2ccnc(N3CCN(C)CC3)c2)cc2c1cnn2C(C)C
In short: as §1

givinostat = compound: CCN(CC)Cc1ccc2cc(COC(=O)Nc3ccc(C(=O)NO)cc3)ccc2c1 [givinostat]
In short: as §1

barasertib = compound: CCN(CCCOc1ccc2c(Nc3cc(CC(=O)Nc4cccc(F)c4)[nH]n3)ncnc2c1)CCOP(=O)(O)O [barasertib]
In short: as §1

[7] = compound: CC[C@@H]1C(=O)N(C)c2cnc(Nc3ccc(C(=O)NC4CCN(C)CC4)cc3OC)nc2N1C1CCCC1
In short: as §1

volasertib = compound: CC[C@@H]1C(=O)N(C)c2cnc(Nc3ccc(C(=O)N[C@H]4CC[C@H](N5CCN(CC6CC6)CC5)CC4)cc3OC)nc2N1C(C)C [volasertib]
In short: as §1

[8] = compound: CC[C@H](C)N1C=C(C2=C(C=C(C=C21)C3=CN=C(C=C3)N4CCNCC4)C(=O)NCC5=C(C=C(NC5=O)C)C)C
In short: as §1

epoxomicin = compound: CC[C@H](C)[C@@H](C(=O)N[C@@H]([C@@H](C)O)C(=O)N[C@@H](CC(C)C)C(=O)[C@]1(CO1)C)NC(=O)[C@H]([C@@H](C)CC)N(C)C(=O)C [epoxomicin]
In short: as §1

[9] = compound: CCn1c(C(=O)N(C2CC2)C2CC2)cc2c3c(ncn3C)c(Nc3cc(C)n(C)n3)nc21
In short: as §1

[10] = compound: CCn1cc(-c2ccnc3[nH]c(-c4cccc(CN(C)C)c4)cc23)c(-c2ccc(NC(=O)N(C)C)cc2)n1
In short: as §1

[11] = compound: CN(C)CC(=O)Nc1ccc2[nH]c(=O)c3ccccc3c2c1
In short: as §1

rosiglitazone = compound: CN(CCOC1=CC=C(C=C1)C[C@H]2C(=O)NC(=O)S2)C3=CC=CC=N3 (racemic) [rosiglitazone]
In short: as §1

[12] = compound: CN1C2=C(C3=C1C(=O)N(N=C3)CC4=CC(=CC=C4)N)SC(=C2)S(=O)C
In short: as §1

[13] = compound: CN1CCC(CNc2ccc3ncc(-c4cccc(OC(F)(F)F)c4)n3n2)CC1
In short: as §1

Measured: log2 fold change

TMEM9 (UniProt Q9P0T7)
Sequence of UniProt Q9P0T7 (Q9P0T7 whole entry, looked up): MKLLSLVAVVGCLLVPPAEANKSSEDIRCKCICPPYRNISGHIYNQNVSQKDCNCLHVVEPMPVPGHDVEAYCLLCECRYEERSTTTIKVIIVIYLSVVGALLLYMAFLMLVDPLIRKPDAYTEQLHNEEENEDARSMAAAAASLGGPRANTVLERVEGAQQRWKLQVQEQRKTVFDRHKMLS
active: epoxomicin 0.296
inactive: [1] -0.024 | [2] -0.041 | [3] 0.057 | [4] -0.008 | Nexturastat A 0 | vemurafenib 0.028 | [5] 0.091 | [6] -0.062 | givinostat 0.039 | barasertib 0.019 | [7] -0.112 | volasertib -0.07 | [8] -0.05 | [9] -0.018 | [10] 0.015 | [11] 0.004 | rosiglitazone -0.157 | [12] -0.015 | [13] -0.007

TRAPPC11 (UniProt Q7Z392)
Sequence of UniProt Q7Z392 (Q7Z392 whole entry, looked up): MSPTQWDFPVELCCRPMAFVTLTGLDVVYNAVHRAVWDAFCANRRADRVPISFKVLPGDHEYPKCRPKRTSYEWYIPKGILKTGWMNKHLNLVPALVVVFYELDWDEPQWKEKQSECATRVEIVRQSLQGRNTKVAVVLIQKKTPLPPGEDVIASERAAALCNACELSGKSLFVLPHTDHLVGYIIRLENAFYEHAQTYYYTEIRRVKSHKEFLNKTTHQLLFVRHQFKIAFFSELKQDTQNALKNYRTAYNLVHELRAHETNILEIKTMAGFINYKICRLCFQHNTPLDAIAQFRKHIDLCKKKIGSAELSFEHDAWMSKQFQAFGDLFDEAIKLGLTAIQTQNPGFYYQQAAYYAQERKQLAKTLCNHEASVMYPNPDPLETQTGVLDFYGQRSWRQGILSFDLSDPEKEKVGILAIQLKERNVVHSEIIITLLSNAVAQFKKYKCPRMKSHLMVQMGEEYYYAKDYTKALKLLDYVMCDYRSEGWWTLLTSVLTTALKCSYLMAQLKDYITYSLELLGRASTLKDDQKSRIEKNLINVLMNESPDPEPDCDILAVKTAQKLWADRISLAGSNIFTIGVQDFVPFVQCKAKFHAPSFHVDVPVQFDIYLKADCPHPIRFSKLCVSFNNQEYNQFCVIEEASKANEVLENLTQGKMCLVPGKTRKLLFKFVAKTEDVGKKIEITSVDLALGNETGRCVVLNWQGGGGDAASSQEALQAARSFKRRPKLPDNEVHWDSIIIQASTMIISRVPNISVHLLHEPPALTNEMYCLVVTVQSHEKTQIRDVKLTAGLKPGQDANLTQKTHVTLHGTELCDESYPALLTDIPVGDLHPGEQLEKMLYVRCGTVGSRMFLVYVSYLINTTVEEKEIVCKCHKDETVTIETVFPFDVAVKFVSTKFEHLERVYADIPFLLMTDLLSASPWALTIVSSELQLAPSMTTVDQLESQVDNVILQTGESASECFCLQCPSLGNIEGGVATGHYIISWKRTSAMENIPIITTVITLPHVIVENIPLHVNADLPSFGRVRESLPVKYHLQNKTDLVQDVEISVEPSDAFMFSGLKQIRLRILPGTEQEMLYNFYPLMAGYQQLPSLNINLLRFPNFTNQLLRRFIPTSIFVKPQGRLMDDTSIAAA
inactive: [1] 0.098 | [2] 0.01 | [3] -0.014 | [4] -0.053 | Nexturastat A 0.046 | vemurafenib 0.033 | [5] 0.025 | [6] -0.012 | givinostat 0.037 | barasertib 0.025 | [7] -0.045 | [8] 0.015 | epoxomicin 0.016 | [9] -0.049 | [10] -0.032 | [11] 0.032 | rosiglitazone -0.027 | [12] 0.004 | [13] -0.127
active: volasertib -0.275

TRAPPC6B (UniProt Q86SZ2)
Sequence of UniProt Q86SZ2 (Q86SZ2 whole entry, looked up): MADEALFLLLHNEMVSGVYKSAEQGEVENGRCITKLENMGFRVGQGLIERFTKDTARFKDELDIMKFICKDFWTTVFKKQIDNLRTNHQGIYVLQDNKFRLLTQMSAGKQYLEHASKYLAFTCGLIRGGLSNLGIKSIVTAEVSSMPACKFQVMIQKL
inactive: [1] 0.022 | [2] -0.01 | [3] 0.049 | [4] 0.07 | Nexturastat A -0.097 | vemurafenib 0.009 | [5] 0.02 | [6] -0.063 | givinostat -0.02 | barasertib 0.008 | [7] -0.015 | volasertib -0.002 | [8] -0.011 | epoxomicin 0.146 | [9] 0.009 | [10] -0.05 | [11] -0.01 | rosiglitazone -0.008 | [12] -0.026 | [13] -0.08

TRAPPC2L (UniProt Q9UL33)
Sequence of UniProt Q9UL33 (Q9UL33 whole entry, looked up): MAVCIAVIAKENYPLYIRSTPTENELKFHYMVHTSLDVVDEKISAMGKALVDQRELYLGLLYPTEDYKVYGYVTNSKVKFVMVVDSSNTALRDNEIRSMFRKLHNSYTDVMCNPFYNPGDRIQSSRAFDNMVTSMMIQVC
inactive: [1] 0 | [2] -0.135 | [3] 0.133 | [4] 0.045 | Nexturastat A 0.003 | vemurafenib 0.076 | [5] 0.11 | [6] 0.055 | givinostat -0.123 | barasertib 0.05 | [7] -0.109 | volasertib -0.065 | [8] 0.008 | epoxomicin 0.06 | [9] -0.076 | [10] -0.042 | [11] 0.128 | rosiglitazone 0.053 | [12] 0.007 | [13] 0.001

TOM1L1 (UniProt O75674)
Sequence of UniProt O75674 (O75674 whole entry, looked up): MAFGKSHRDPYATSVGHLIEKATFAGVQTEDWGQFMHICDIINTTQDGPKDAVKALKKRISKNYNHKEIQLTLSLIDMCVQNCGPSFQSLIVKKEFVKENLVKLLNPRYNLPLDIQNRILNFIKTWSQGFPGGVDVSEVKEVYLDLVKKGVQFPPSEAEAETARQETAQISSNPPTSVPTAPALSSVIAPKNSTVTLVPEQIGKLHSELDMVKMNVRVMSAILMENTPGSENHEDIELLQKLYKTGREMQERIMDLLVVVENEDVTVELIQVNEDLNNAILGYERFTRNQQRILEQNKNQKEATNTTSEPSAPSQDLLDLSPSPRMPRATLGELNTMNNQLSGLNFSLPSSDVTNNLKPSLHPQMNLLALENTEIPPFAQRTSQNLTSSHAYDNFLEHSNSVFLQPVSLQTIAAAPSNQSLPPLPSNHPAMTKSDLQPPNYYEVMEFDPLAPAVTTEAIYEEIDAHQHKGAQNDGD
inactive: [1] -0.101 | [2] 0.005 | [3] 0.057 | [4] 0.019 | Nexturastat A -0.038 | vemurafenib 0.102 | [5] 0.015 | [6] -0.07 | givinostat 0.024 | barasertib 0.03 | [7] 0.072 | volasertib -0.052 | [8] 0.027 | epoxomicin 0.013 | [9] -0.023 | [10] -0.004 | [11] 0.043 | rosiglitazone 0.062 | [12] -0.053
active: [13] 0.385

VTI1A (UniProt Q96AJ9)
Sequence of UniProt Q96AJ9 (Q96AJ9 whole entry, looked up): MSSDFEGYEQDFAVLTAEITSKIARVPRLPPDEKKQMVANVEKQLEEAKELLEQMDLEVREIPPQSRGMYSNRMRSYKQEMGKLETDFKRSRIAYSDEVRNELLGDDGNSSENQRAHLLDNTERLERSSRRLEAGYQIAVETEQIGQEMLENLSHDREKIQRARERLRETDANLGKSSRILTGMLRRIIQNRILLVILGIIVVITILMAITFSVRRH
inactive: [1] -0.039 | [2] 0.015 | [3] 0.011 | [4] 0.095 | Nexturastat A -0.023 | vemurafenib -0.014 | [5] -0.035 | [6] 0.052 | givinostat -0.013 | barasertib -0.009 | [7] 0.051 | volasertib -0.002 | [8] -0.026 | epoxomicin 0.006 | [9] 0.039 | [10] 0.068 | [11] 0.028 | rosiglitazone -0.017 | [12] 0.01
active: [13] -0.219

USP7 (UniProt Q93009)
inactive: [1] 0.054 | [2] -0.046 | [3] 0.007 | [4] 0.012 | Nexturastat A 0.015 | vemurafenib 0.036 | [5] 0.068 | [6] 0 | givinostat 0.083 | barasertib 0.073 | [7] -0.045 | volasertib -0.215 | [8] 0.101 | epoxomicin 0.02 | [9] -0.12 | [10] -0.164 | [11] 0.097 | rosiglitazone 0.116 | [12] -0.005
active: [13] -0.351

VARS2, A0A0G2JL52
inactive: [1] -0.003 | [2] 0.005 | [3] -0.025 | [4] 0.012 | Nexturastat A 0.005 | vemurafenib 0.03 | [5] 0.047 | [6] -0.018 | givinostat -0.015 | barasertib 0.052 | [7] -0.024 | volasertib 0.001 | [8] 0.08 | epoxomicin 0.011 | [9] 0.006 | [10] -0.013 | [11] 0.007 | rosiglitazone 0.03 | [12] -0.016 | [13] -0.126

TOP2A isoform 4 (UniProt P11388)
inactive: [1] 0.081 | [2] -0.006 | [3] -0.083 | [4] -0.094 | Nexturastat A 0.234 | vemurafenib -0.213 | [5] 0.042 | [6] 0.182 | givinostat 0.207 | barasertib -0.054 | [7] 0.198 | volasertib 0.226 | [8] 0.106 | epoxomicin -0.231 | [9] 0.052 | [10] 0.156 | [11] -0.194 | rosiglitazone -0.169 | [12] 0.526 | [13] 0.128

WAPL isoform 3 (UniProt Q7Z5K2)
active: volasertib -0.61
inactive: [1] -0.038 | [2] -0.109 | [3] 0.056 | [4] -0.006 | Nexturastat A -0.134 | vemurafenib 0.097 | [5] 0.083 | [6] -0.054 | givinostat 0.149 | barasertib 0.201 | [7] -0.183 | [8] 0.164 | epoxomicin 0.101 | [9] -0.038 | [10] 0.015 | [11] 0.104 | rosiglitazone -0.06 | [12] -0.018 | [13] -0.246

TXNRD1 (UniProt Q16881)
Sequence of UniProt Q16881 (Q16881 whole entry, looked up): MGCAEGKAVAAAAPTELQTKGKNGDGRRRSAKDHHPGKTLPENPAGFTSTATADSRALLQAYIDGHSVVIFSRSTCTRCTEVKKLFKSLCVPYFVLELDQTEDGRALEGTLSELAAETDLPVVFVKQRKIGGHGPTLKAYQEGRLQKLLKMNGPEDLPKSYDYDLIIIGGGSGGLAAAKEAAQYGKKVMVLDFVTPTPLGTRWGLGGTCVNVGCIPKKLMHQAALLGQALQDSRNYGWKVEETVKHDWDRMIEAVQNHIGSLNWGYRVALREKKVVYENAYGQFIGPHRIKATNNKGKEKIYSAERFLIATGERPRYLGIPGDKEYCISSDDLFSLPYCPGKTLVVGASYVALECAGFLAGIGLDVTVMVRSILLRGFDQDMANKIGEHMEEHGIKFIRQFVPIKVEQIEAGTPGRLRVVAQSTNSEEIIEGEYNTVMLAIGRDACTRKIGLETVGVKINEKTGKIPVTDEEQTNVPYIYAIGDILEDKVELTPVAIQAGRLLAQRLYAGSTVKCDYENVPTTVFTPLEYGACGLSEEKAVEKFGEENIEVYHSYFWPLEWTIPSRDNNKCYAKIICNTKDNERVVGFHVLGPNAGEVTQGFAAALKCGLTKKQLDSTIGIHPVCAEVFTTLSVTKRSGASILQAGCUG
inactive: [1] 0.032 | [2] 0.006 | [3] 0.021 | [4] 0.039 | Nexturastat A -0.051 | vemurafenib 0.024 | [5] 0.007 | [6] -0.035 | givinostat 0.011 | barasertib 0.024 | [7] 0.004 | volasertib 0.05 | [8] 0.006 | epoxomicin 0.054 | [9] -0.032 | [10] -0.049 | [11] -0.003 | rosiglitazone 0.067 | [12] -0.096 | [13] -0.006

UHRF1BP1L (UniProt A0JNW5)
Sequence of UniProt A0JNW5 (A0JNW5 whole entry, looked up): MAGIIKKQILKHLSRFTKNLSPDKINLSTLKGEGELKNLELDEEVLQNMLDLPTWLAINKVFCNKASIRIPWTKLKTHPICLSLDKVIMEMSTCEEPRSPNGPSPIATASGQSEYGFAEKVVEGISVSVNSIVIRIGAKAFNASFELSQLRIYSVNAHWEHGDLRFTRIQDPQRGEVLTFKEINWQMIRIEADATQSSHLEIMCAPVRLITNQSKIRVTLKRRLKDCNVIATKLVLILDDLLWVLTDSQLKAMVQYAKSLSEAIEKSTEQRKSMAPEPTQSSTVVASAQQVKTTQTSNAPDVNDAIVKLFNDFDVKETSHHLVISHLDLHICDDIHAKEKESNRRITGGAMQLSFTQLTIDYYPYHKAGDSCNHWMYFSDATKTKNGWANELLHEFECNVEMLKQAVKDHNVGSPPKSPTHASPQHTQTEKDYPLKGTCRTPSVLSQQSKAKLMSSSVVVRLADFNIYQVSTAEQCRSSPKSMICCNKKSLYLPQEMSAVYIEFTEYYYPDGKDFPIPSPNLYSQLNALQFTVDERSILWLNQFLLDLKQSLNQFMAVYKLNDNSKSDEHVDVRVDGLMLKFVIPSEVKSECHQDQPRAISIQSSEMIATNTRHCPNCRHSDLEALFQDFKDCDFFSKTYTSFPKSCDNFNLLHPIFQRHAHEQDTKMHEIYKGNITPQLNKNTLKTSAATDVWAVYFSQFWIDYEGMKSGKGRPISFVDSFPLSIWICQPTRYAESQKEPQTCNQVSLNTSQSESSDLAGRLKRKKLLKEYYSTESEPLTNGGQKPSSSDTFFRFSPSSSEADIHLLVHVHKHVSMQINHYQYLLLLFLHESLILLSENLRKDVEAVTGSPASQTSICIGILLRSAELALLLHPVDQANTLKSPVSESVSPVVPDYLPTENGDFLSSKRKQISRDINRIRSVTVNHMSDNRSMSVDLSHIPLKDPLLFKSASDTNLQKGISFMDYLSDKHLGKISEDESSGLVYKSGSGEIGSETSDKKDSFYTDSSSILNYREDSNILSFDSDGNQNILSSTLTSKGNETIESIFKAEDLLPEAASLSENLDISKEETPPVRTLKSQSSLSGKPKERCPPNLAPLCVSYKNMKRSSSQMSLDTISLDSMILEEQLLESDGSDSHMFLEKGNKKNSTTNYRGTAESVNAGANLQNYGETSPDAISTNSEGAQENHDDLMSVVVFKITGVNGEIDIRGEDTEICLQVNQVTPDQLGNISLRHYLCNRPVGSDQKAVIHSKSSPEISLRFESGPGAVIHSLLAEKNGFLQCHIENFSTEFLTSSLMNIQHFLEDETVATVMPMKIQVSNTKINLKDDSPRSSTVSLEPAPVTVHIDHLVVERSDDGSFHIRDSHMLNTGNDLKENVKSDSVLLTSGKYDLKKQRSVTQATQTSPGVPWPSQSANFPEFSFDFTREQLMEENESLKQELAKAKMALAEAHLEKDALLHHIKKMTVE
inactive: [1] -0.079 | [2] -0.031 | [3] -0.038 | [4] -0.032 | Nexturastat A -0.054 | vemurafenib -0.039 | [5] -0.033 | [6] 0.027 | givinostat -0.033 | barasertib 0 | [7] 0.165 | volasertib 0.034 | [8] -0.009 | epoxomicin -0.022 | [9] -0.018 | [10] -0.086 | [11] 0.02 | rosiglitazone 0.028 | [12] -0.079 | [13] 0.1

WARS2 (UniProt Q9UGM6)
Sequence of UniProt Q9UGM6 (Q9UGM6 whole entry, looked up): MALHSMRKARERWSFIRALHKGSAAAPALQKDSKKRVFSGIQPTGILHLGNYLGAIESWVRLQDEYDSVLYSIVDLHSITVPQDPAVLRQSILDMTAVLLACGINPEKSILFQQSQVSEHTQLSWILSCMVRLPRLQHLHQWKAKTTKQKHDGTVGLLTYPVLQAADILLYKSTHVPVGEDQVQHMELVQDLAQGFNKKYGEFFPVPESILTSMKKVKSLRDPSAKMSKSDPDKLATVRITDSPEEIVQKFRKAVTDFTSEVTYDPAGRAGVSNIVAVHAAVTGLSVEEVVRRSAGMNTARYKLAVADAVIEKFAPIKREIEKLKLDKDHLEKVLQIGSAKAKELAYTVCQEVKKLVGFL
active: volasertib -0.323
inactive: [1] -0.03 | [2] 0.032 | [3] 0.018 | [4] 0.074 | Nexturastat A -0.128 | vemurafenib 0.048 | [5] 0.136 | [6] 0.042 | givinostat -0.026 | barasertib 0.012 | [7] -0.07 | [8] 0.099 | epoxomicin 0.016 | [9] 0.043 | [10] -0.03 | [11] 0.043 | rosiglitazone 0.074 | [12] -0.055 | [13] -0.099

UBAP2L isoform 5 (UniProt Q14157)
inactive: [1] -0.014 | [2] 0.036 | [3] 0.017 | [4] 0.013 | Nexturastat A 0.017 | vemurafenib -0.008 | [5] 0.006 | [6] -0.03 | givinostat 0.011 | barasertib 0.011 | [7] 0.005 | volasertib -0.023 | [8] -0.02 | epoxomicin -0.018 | [9] 0.019 | [10] 0.004 | [11] -0.035 | rosiglitazone -0.007 | [12] -0.039 | [13] 0.009

USP3 (UniProt Q9Y6I4)
inactive: [1] 0.026 | [2] -0.016 | [3] 0.085 | [4] 0.069 | Nexturastat A 0.01 | vemurafenib 0.112 | [5] 0.192 | [6] -0.069 | givinostat -0.022 | barasertib 0.067 | [7] -0.173 | volasertib -0.325 | [8] 0.04 | epoxomicin -0.083 | [9] -0.051 | [10] -0.037 | [11] 0.063 | rosiglitazone 0.094 | [12] -0.077
active: [13] -0.379

UBAP2L isoform 1 (UniProt Q14157)
active: [5] 0.246 | givinostat -0.261
inactive: [1] -0.057 | [2] 0.035 | [3] -0.016 | [4] 0.025 | Nexturastat A 0.012 | vemurafenib -0.083 | [6] -0.045 | barasertib -0.011 | [7] -0.026 | volasertib -0.417 | [8] 0.046 | epoxomicin -0.005 | [9] 0.059 | [10] 0.026 | [11] -0.004 | rosiglitazone 0.001 | [12] 0 | [13] -0.023
